PAFAH1B2 FP inh = PAFAH1B2 (human) inhibition | P68402 | recombinant PAFAH1B2, FP-rhodamine activity probe, fluorescence polarization | inhibition, % at 3.39 µM | 340,000 compounds, 1.2% hits;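 active = inhibition above the mean of all tested compounds plus 3 SD, cut at about 24% in these data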
Target sequence (P68402 whole entry, looked up): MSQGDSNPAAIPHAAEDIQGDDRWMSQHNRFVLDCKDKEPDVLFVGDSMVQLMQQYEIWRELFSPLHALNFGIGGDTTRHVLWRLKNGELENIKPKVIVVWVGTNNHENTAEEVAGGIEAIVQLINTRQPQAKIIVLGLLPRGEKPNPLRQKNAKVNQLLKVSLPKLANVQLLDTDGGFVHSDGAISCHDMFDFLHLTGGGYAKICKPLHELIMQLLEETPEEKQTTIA
PAFAH2 FP inh = PAFAH2 (human) inhibition | 340,000 compounds, 0.99% hits | recombinant PAFAH2, FP-rhodamine activity probe, fluorescence polarization | Q99487 | inhibition, % at 3.39 µM;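 active = inhibition above the mean over all tested compounds plus 3 SD, cut at about 30% in these data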;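 also: inhibitors block probe labeling of enzyme so polarization drops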
eLon inh = inhibits E. coli Lon protease. P0A9M0. purified E. coli Lon protease, fluorescence polarization. inhibition, % at 7.94 µM. 360,000 compounds, 0.42% hits. AID 602123; in the data active = inhibition above about 13%, passing the limit was not always enough
pPAFAH inh = pPAFAH (human) enzyme inhibition; Q13093; recombinant pPAFAH, FP-rhodamine probe fluorescence polarization; inhibition, % at 3.39 µM; 330,000 compounds, 1.5% hits; AID 463082;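 active = inhibition above the mean inhibition across the screen plus 3 SD, cut at about 25% in these data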;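 also: inhibitors block binding of the rhodamine activity-based probe so polarization drops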
Target sequence (Q13093 whole entry, looked up): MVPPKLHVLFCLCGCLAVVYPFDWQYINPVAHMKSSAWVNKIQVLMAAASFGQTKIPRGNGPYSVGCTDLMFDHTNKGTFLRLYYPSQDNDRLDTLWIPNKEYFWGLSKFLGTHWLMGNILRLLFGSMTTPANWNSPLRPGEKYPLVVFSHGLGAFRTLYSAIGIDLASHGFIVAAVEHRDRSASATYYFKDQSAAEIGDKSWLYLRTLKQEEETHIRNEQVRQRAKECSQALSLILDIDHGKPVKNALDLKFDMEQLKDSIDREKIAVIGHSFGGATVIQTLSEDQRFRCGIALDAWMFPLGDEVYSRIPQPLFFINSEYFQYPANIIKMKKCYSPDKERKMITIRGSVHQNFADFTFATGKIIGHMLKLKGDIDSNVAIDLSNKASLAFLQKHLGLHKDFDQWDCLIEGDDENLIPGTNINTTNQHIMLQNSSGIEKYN
PAFAH1B3 FP inh = blocks human PAF acetylhydrolase 1B catalytic subunit 3 | Q15102 | recombinant PAFAH1B3, FP-rhodamine probe, fluorescence polarization | inhibition, % at 3.39 µM | 340,000 compounds, 0.28% hits | AID 492972;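 active = inhibition above the screen-wide average of all tested compounds plus 3 SD, cut at about 25% in these data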
Rin1-Abl PPI inh = blocks binding of human Rin1 to Abl; inhibition, % at 7.35 µM; P00519+Q13671; TR-FRET Rin1/Abl binding, biochemical; 360,000 compounds, 0.4% hits; AID 588664; in the data active = inhibition above about 5%, passing the limit was not always enough
Rin1 Abl conf = Rin1-Abl interaction inhibition confirmation; 1,300 compounds, 49% hits; TR-FRET Rin1-Abl binding, purified proteins; shares compounds with Rin1-Abl PPI inh; AID 602124; inhibition, % at 7.35 µM
GFP quencher = GFP fluorescence interference artifact. AID 602125. shares compounds with Rin1-Abl PPI inh. 1,300 compounds, 8.5% hits. inhibitors/quenchers counterscreen. inhibition, % at 6.75 µM;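 also: ABL1-eGFP fusion protein alone without its partner RIN1-SBP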
GFP quench DR = quenches GFP in dose response, Rin1-Abl counter-screen. 230 tested, under 10 active. shares compounds with Rin1-Abl PPI inh. IC50, µM. AID 602182. GFP fluorescence interference/quenching counterscreen; call rule not given here;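 also: ABL1-eGFP fusion protein alone without its RIN1 binding partner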
Of the large screens only hits and unclear results are named; the others gave an inactive call (follow-up assays come after a bar, where shown). Compounds with a hit are over-represented: about 3.1% of the library has one in this group of screens. Rule as the data show it, unless noted: active = inhibition above about 6.5%; inactive = the rest.

CCCCSCc1[nH]c(=O)[nH]c1C(=O)CCCCC(=O)OCC	Rin1-Abl PPI inh 47.7 | Rin1 Abl conf 46.4 | GFP quencher inactive | GFP quench DR inactive
CCOCC(=O)N1CCc2ccccc21	Rin1-Abl PPI inh 6.3 | Rin1 Abl conf inactive | GFP quencher inactive
Cc1ccc(C2/C(=C(\O)c3ccc4c(c3)OCCO4)C(=O)C(=O)N2CC2CCCO2)cc1 (configuration not stated)	Rin1-Abl PPI inh 8.5 (no result: pPAFAH inh) | Rin1 Abl conf inactive | GFP quencher inactive
Cc1oc2nc(SCC(=O)NC3CCCCC3)nc(N)c2c1C	none
Cn1c(CCNC(=O)c2ccco2)nc2cc(NS(=O)(=O)c3ccc(Cl)cc3)ccc21	PAFAH1B2 FP inh 24.8, Rin1-Abl PPI inh 5.7 | Rin1 Abl conf inactive | GFP quencher inactive
Oc1c(CN2CCOCC2)cc(COCc2ccccc2)c2cccnc12	Rin1-Abl PPI inh 10.8 | Rin1 Abl conf inactive | GFP quencher inactive
Cc1cccc(N=Nc2ccc(O)c3ncccc23)c1	pPAFAH inh 50.9, Rin1-Abl PPI inh 6.9 | Rin1 Abl conf 6.5 | GFP quencher inactive
O=C(Nc1ccc(C(=O)O)cc1)/C(=C\c1ccccc1)NC(=O)c1ccco1	Rin1-Abl PPI inh 8.6 | Rin1 Abl conf inactive | GFP quencher inactive
Cc1cccc(NC2=C(NC(=O)c3ccccc3)C(=O)c3ccccc3C2=O)c1	none
O=C(NC1CCCCC1)c1cccnc1C(=O)O	Rin1-Abl PPI inh 5.9 | Rin1 Abl conf inactive | GFP quencher inactive
COc1ccc(Cl)cc1NC(=O)/C=C\C(=O)O	Rin1-Abl PPI inh 5.4 | Rin1 Abl conf inactive | GFP quencher inactive
CC(=O)Nc1ccc(-c2nc3ccccc3c(=O)o2)cc1	none
CCOC(=O)CCCCC(=O)c1[nH]c(=O)[nH]c1Cn1ccnc1	Rin1-Abl PPI inh 28.1 | Rin1 Abl conf 29.5 | GFP quencher inactive | GFP quench DR inactive
CC12CC(NC(=O)N1c1cccc(C(=O)N3CCCCC3)c1)c1ccccc1O2 (configuration not stated)	none
CCOc1ccc2nc(NC(=O)C3CCN(C(=O)c4ccco4)CC3)sc2c1	Rin1-Abl PPI inh 8.0 | Rin1 Abl conf inactive | GFP quencher inactive
O=C(CN1C(=O)c2ccccc2C1=O)Oc1ccc(Cl)cc1	none
CN(C)c1ccc(O)c2c1CC1CC3[C@@H](N(C)C)C(=O)C(C(N)=O)C(=O)[C@]3(O)C(=O)C1C2=O (some centres not stated)	Rin1-Abl PPI inh 13.4 | Rin1 Abl conf 7.8 | GFP quencher inactive
COc1ccccc1NC(=O)CSc1ccc(-c2ccc(-n3ccnc3)cc2)nn1	none
COc1cccc(/C=C/C(=O)NCc2cn3cc(Cl)ccc3n2)c1	Rin1-Abl PPI inh 5.2 | Rin1 Abl conf inactive | GFP quencher inactive
COc1cc(C)ccc1OCC(=O)OCC(=O)NCC1CCCCC1	none
CSc1nc2c(c(=O)n1Cc1ccccc1)SC(C)C2 (configuration not stated)	none
COc1ccc(C(=O)/C=C/c2cccs2)c(OC(=O)N2CCOCC2)c1	none
CCCc1nc2ccccc2c(C(=O)N(CC)CC(=O)NCc2cccs2)c1CC	none (no result: pPAFAH inh)
NC(=O)c1ccc(NC(=O)COC(=O)C2CC3C=CC2C3)cc1 (configuration not stated)	none
Cc1ccc(NC2C(=O)NC(=O)NC2=O)cc1	Rin1-Abl PPI inh 17.0 (no result: pPAFAH inh) | Rin1 Abl conf 15.8 | GFP quencher inactive
O=C(Nc1ccc(C(F)(F)F)cc1)N1CCN(c2ccnc3cc(Cl)ccc23)CC1	none (no result: PAFAH1B2 FP inh, PAFAH2 FP inh, PAFAH1B3 FP inh)
COC(=O)c1ccc(CSc2nnc(-c3ccncc3)o2)o1	Rin1-Abl PPI inh 19.4 | Rin1 Abl conf 38.7 | GFP quencher inactive | GFP quench DR inactive
Oc1c(CN2CCOCC2)cc(CN2CCOCC2)c(O)c1O	Rin1-Abl PPI inh 22.8 (no result: pPAFAH inh) | Rin1 Abl conf 7.0 | GFP quencher inactive
O=S(=O)(c1ccc2c(c1)oc1ccccc12)N1CCOCC1	Rin1-Abl PPI inh 8.5 | Rin1 Abl conf inactive | GFP quencher inactive
CN(CC(=O)Nc1ccccc1Br)C(=O)CNC(=O)c1ccc(Oc2ccccc2)cc1	Rin1-Abl PPI inh 7.6 | Rin1 Abl conf inactive | GFP quencher inactive
O=C(Nc1ccc2c(c1)OCO2)c1ccc[n+]([O-])c1	Rin1-Abl PPI inh 5.0 | Rin1 Abl conf inactive | GFP quencher inactive
CN1CCN(c2cc(-c3cc(O)c4ncccc4c3)ccn2)CC1	Rin1-Abl PPI inh 14.1 | Rin1 Abl conf 17.3 | GFP quencher 10.0
COc1cc(C(O)c2nc(-c3cccc(F)c3)cs2)ccc1F (configuration not stated)	none (no result: PAFAH1B2 FP inh, PAFAH2 FP inh, pPAFAH inh, PAFAH1B3 FP inh)
CC(/C=N/n1c(-c2ccco2)n[nH]c1=S)=C\c1ccccc1	Rin1-Abl PPI inh 7.4 | Rin1 Abl conf inactive | GFP quencher inactive
Cc1cccc(/C=C2/Sc3ccc(C(=O)NCCN4CCCC4)cc3NC2=O)c1	none
O=C(Nc1ccccc1N1CCOCC1)c1ccc(Cl)c(S(=O)(=O)N2CCCC2)c1	none
COc1cc(/C=N/NC(=O)C(Cc2c[nH]c3ccccc23)NC(=O)OCC(C)C)cc([N+](=O)[O-])c1OCc1ccccc1 (configuration not stated)	none
Nc1nc(N2CCN(C(=O)c3ccco3)CC2)nc2ccccc12	Rin1-Abl PPI inh 8.7 | Rin1 Abl conf inactive | GFP quencher inactive
Cc1cc2nc(C(C)(C)C)c(CC3CCCCC3)n2c(C)c1Br	none (no result: PAFAH1B2 FP inh, PAFAH2 FP inh, pPAFAH inh, PAFAH1B3 FP inh, Rin1-Abl PPI inh)
CCOC(=O)c1ccc(NC(=O)CSc2nncn2-c2cccnc2)cc1	Rin1-Abl PPI inh 7.8 | Rin1 Abl conf inactive | GFP quencher inactive
COc1ccc(CCC(=O)NCCc2nc3ccccc3[nH]2)cc1	Rin1-Abl PPI inh 6.0 | Rin1 Abl conf inactive | GFP quencher inactive
O=S(=O)(Nc1nccs1)c1ccc(Br)cc1	Rin1-Abl PPI inh 10.8 | Rin1 Abl conf inactive | GFP quencher inactive
CCOc1cc(N2CCOCC2)c(OCC)cc1NC(C)C(=O)N1CCN(CC)CC1 (configuration not stated)	Rin1-Abl PPI inh 37.9 (no result: pPAFAH inh) | Rin1 Abl conf inactive | GFP quencher inactive
CCOC(=O)CSc1nc2cc(C(=O)N3CCC(C(N)=O)CC3)ccc2c(=O)n1-c1ccccc1	Rin1-Abl PPI inh 9.0 | Rin1 Abl conf inactive | GFP quencher inactive
NC(=O)c1cc(-c2ccccc2)nc(Oc2ccccc2)n1	Rin1-Abl PPI inh 10.5 | Rin1 Abl conf inactive | GFP quencher inactive
CCN(CC)C(=O)CSc1nc2c(sc(=S)n2-c2ccccc2)c(=O)n1-c1ccc(OC)cc1OC	none
COc1ccc(CNC(=O)C2CCN(S(=O)(=O)c3ccc(N4CCCC4=O)cc3)CC2)cc1	none (no result: PAFAH1B2 FP inh, PAFAH2 FP inh, pPAFAH inh, PAFAH1B3 FP inh)
Cc1cc(C)nc(SSc2nc(C)cc(C)n2)n1	none
O=C(COc1ncnc2c1cnn2-c1ccccc1)Nc1ccc(S(=O)(=O)N2CCCCC2)cc1	Rin1-Abl PPI inh 8.8 | Rin1 Abl conf inactive | GFP quencher inactive
Cc1nc(C(F)(F)F)ccc1C(=O)N1CCC1(C)C(=O)Nc1ccc2c(c1)OCO2 (configuration not stated)	none (no result: PAFAH1B2 FP inh, PAFAH2 FP inh, pPAFAH inh, PAFAH1B3 FP inh)
CC(C)(CNC(=O)c1cccc(F)c1)CNC(=O)c1cccc(F)c1	none

Source: PubChem BioAssay (The Scripps Research Institute Molecular Screening Center)
